In PubChem BioAssay (NCATS):
Values joined by “and” are separate entries in the source; they are usually repeats but may differ in a detail not shown here. Equal values may be shown once. Records with an inconclusive call do not appear. Active and inactive are the calls of the source. Unless noted, the call rests on the fitted dose curve; in most records, active means well fitted curve in the direction sought with a large enough effect; inconclusive means small, poorly fitted or top-dose-only effect, or another doubt; inactive means no such curve, though single readings can be large; an effect the other way counts as inactive or inconclusive.

Legend:
[1] = qHTS Assay for Identification of Small Molecule Antagonists for NFkB Signaling Pathway (AID 895; active means well fitted inhibition curve with a large enough effect in the signal ratio, with a control signal flat, not every such curve was filed as active; the % refers to the signal ratio; further: potency means the concentration at half of the fitted maximal effect; on activity change, negative = inhibition: on the % scale 0 is the no-effect control and ±100 the full control effect)
Summary of the method: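 Beta-lactamase reporter read-out (460 and 530 nm emission ratio, 405 nm excitation, 2 hrs substrate loading RT) after 5 hr stimulation with 10 pM TNF alpha in compound-treated NFkB-bla ME-180 cells in low-serum medium.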

[2] = molecular target: Guanine nucleotide-binding protein G(i) subunit alpha-1 (Homo sapiens) (UniProt P63096); test: qHTS Assay for Inhibitors of RGS12 GoLoco Motif Activity (Green Fluorophore) (AID 879);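 further: 0% = labeled peptide with Gαi1 and full inhibition = labeled peptide alone without protein; negative values mean loss of peptide binding seen as reduced polarization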
Guanine nucleotide-binding protein G(i) subunit alpha-1 (Homo sapiens), sequence (P63096 whole entry, looked up): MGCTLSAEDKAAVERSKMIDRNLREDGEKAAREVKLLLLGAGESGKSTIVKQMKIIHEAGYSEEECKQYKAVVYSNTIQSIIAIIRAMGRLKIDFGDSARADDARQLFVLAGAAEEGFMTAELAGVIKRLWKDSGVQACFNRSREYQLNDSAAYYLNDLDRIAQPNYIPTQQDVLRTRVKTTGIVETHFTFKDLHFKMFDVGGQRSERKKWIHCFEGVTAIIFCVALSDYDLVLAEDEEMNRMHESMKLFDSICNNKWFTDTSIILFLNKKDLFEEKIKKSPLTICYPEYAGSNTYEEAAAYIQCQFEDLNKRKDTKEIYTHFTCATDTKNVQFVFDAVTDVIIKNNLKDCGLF
Summary of the method: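 A drop in FITC polarization marked displacement of the FITC-tagged RGS12 GoLoco peptide (10 nM) from Gαi1 (50 nM). Compounds were incubated 10 min at room temperature in Tris pH 7.5 buffer containing 150 mM NaCl, 0.1 mM GDP and 0.05% NP40; unlabeled peptide titration served as control.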

[3] = molecular target: Cytochrome P450 3A4 (Homo sapiens) (UniProt P08684); test: qHTS Assay for Inhibitors and Substrates of Cytochrome P450 3A4 (AID 884); further: nearly all actives have a fitted effect of over 50% in size; further: potency means the concentration at half of the fitted maximal effect; on activity change, negative = inhibition: series mostly up to about 57 µM; on the % scale 0 is the no-effect control and ±100 the full control effect
Cytochrome P450 3A4 (Homo sapiens), sequence (P08684 whole entry, looked up): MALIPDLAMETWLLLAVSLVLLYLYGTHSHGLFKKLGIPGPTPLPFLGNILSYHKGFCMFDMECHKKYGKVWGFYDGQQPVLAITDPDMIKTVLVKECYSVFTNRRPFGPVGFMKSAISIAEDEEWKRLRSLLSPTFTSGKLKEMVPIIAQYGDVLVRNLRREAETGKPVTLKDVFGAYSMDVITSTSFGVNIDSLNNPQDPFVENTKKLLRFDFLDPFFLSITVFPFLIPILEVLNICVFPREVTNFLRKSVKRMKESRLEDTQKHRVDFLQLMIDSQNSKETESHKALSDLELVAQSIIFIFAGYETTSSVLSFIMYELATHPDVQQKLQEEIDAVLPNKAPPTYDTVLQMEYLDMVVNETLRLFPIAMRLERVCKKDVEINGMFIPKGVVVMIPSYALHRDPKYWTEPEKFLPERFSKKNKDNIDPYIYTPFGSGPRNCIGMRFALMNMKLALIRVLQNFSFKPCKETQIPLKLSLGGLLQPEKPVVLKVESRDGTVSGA
Summary of the method: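 Luminescent readout of luciferin produced by CYP3A4 (20 nM) dealkylation of Luciferin-PPXE, 25 uM (its KM). NADPH-driven reaction ran 60 min at RT after 10 min compound preincubation; data scaled to 57 uM ketoconazole as 100% inhibition.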

[4] = molecular target: Cytochrome P450 3A4 (Homo sapiens) (UniProt P08684); test: qHTS Assay for Activators of Cytochrome P450 3A4 (AID 885); further: nearly all actives have a fitted effect of over 65% in size
Summary of the method: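 Using 20nM recombinant human CYP3A4 in potassium phosphate (200mM), substrate Luciferin-PPXE at 25uM, luminescent luciferin detection followed a 60-min RT NADPH reaction; data scaled to 57 uM ketoconazole.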

[5] = molecular target: Cytochrome P450 2C19 (Homo sapiens) (UniProt P33261); test: qHTS Assay for Inhibitors and Substrates of Cytochrome P450 2C19 (AID 899); further: nearly all actives have a fitted effect of over 60% in size; further: potency means the concentration at half of the fitted maximal effect
Cytochrome P450 2C19 (Homo sapiens), sequence (P33261 whole entry, looked up): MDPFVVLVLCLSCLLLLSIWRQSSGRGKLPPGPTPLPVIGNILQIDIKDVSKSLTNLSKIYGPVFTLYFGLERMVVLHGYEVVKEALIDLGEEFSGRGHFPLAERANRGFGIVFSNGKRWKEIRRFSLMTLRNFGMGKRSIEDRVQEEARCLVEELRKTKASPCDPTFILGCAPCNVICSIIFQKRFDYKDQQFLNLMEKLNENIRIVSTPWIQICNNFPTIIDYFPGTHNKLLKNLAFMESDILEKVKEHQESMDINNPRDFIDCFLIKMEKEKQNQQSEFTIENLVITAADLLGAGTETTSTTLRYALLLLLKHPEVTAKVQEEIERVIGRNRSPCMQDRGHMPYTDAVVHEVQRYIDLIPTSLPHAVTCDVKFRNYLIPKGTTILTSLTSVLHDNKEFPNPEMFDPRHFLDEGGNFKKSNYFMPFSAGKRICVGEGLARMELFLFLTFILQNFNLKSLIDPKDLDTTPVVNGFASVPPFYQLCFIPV
Summary of the method: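 Luminescence readout of luciferin formed from 10uM Luciferin-H EGE (KM level) by 5 nM CYP2C19 in 50mM KPO4. 60 min NADPH-driven reaction at 37C after 10 min compound preincubation; data scaled to 57uM ketoconazole inhibition.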

[6] = molecular target: Muscarinic acetylcholine receptor M1 (Rattus norvegicus) (UniProt P08482); test: qHTS Assay for Antagonists of Acetylcholine Muscarinic M1 Receptor: Kinetic Measurement of Intracellular Calcium Response (AID 943); further: nearly all actives have a fitted effect of over 75% in size; further: potency means the concentration at half of the fitted maximal effect;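 on activity change, negative = inhibition: Fluo-4 calcium signal as peak divided by basal fluorescence over 4 min; series mostly up to about 35 µM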
Muscarinic acetylcholine receptor M1 (Rattus norvegicus), sequence (P08482 whole entry, looked up): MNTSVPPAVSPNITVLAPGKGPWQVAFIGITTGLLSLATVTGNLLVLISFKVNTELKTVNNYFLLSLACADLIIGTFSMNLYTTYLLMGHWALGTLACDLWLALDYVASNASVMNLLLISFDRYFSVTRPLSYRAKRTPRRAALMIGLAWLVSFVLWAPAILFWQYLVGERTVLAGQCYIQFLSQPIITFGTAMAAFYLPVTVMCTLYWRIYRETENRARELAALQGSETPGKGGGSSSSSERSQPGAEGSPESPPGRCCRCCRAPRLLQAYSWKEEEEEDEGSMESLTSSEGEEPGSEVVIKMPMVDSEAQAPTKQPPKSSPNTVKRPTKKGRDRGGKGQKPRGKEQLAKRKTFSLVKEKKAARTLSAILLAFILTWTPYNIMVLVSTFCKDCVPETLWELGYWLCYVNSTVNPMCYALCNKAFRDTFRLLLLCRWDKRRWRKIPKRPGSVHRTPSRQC
Summary of the method: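 Antagonism is measured as inhibition of the carbachol-evoked calcium rise in CHO cells transfected with rat M1. Cells are dye-loaded, exposed to compound for 10 min, then stimulated with 100 nM carbachol (EC80).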

[7] = molecular target: Pyruvate kinase (Leishmania mexicana) (UniProt Q27686); test: qHTS Validation Assay for Inhibitors of Leishmania Mexicana Pyruvate Kinase (AID 945); further: potency means the concentration at half of the fitted maximal effect;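 on activity change, negative = inhibition: 0% = DMSO only neutral control wells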
Pyruvate kinase (Leishmania mexicana), sequence (Q27686 2-499 E452W): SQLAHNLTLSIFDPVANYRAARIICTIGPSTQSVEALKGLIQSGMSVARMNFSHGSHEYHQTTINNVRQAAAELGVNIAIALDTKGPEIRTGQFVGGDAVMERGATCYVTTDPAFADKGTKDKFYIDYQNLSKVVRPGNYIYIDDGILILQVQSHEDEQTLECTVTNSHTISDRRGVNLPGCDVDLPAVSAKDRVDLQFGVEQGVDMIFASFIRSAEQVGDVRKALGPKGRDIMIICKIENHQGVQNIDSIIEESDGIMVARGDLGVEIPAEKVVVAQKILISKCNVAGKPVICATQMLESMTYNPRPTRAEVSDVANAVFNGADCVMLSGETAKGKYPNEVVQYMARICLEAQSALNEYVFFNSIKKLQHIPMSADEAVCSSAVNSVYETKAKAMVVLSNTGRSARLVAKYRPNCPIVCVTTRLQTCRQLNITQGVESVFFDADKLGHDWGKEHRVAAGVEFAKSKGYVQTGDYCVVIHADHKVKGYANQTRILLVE
Summary of the method: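 Luminescent ATP detection (PKLight) after a 1 h room-temperature reaction of 0.2 nM LmPYK E451W mutant with 0.5 mM PEP and 0.1 mM ADP at pH 7.2. Activity is normalized to DMSO-only control wells.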

[8] = molecular target: Cytochrome P450 2D6 (Homo sapiens) (UniProt P10635); test: qHTS Assay for Inhibitors and Substrates of Cytochrome P450 2D6 (AID 891); further: nearly all actives have a fitted effect of over 60% in size; further: potency means the concentration at half of the fitted maximal effect;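 on activity change, negative = inhibition: luciferin methyl ether substrate demethylated by CYP2D6 with NADPH regeneration; on the % scale 0 is the no-effect control and ±100 the full control effect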
Cytochrome P450 2D6 (Homo sapiens), sequence (P10635 whole entry, looked up): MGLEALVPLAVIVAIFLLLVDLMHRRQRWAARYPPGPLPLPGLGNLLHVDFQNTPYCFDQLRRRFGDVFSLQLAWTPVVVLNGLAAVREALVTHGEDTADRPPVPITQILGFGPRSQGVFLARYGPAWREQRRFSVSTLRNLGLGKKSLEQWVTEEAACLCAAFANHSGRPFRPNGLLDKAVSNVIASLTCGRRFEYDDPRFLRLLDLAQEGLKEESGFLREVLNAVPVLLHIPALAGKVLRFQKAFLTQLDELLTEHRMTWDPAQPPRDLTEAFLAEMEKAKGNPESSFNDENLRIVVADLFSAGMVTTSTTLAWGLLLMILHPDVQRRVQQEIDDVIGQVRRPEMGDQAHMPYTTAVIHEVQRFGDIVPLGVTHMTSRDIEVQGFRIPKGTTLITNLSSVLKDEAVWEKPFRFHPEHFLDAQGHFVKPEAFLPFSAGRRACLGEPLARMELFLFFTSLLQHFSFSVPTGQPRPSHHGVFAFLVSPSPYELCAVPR
Summary of the method: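 Luminescent read-out of luciferin formed by 5 nM human CYP2D6 demethylating 30 uM Luciferin-ME EGE (Km level) over 60 min at room temperature after NADPH regeneration addition. Data normalized to full inhibition by 1.43 uM quinidine.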

[9] = Confirmation and Secondary Assay for Modulators of Hemoglobin Beta Chain Splicing at IVS2 654 locus (AID 910);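 further: HeLa cells stably carrying EGFP split by mutant beta-globin IVS2-654 intron; % of control where 0% means no effect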
Summary of the method: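 Readout: per-well total peak green fluorescence (488 nm ex, 500–520 nm em) from objects 5–250 µm, reflecting correct splicing of an EGFP-654 reporter. Compounds were applied for 2 days at 37 °C to overnight-plated HeLa EGFP-654 cells; controls were DMSO and 500 nM IVS2-654 PNA.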

[10] = qHTS Assay for Identification of Small Molecule Agonists for Thrombopoietin (TPO) Signaling Pathway (AID 917); further: potency means the concentration at half of the fitted maximal effect
Summary of the method: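 Stimulation at the TPO EC50 (26 pM final) was used to detect activators. Ba/F3 mouse cells bearing human TPO receptor and a luciferase reporter under the Glycoprotein IIb promoter were exposed to compounds for 24 hrs at 37 C.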

[11] = Confirmation and Secondary Assay for Modulators of Hemoglobin Beta Chain Splicing at IVS2 705 locus (AID 930);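 further: HeLa cells stably expressing the EGFP-705 splicing reporter; GFP fluorescence per well restored by corrected splicing of the IVS2-705 intron in EGFP; series mostly up to about 46 µM; % of control where 0% means no effect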
Summary of the method: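 Read-out: total peak GFP fluorescence per well (488 nm excitation, 500-520 nm emission) by laser-scanning cytometry. Cells: HeLa EGFP-705 splicing reporter, 2 days compound exposure in Optimem/2% FCS.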

[12] = molecular target: Muscarinic acetylcholine receptor M1 (Rattus norvegicus) (UniProt P08482); test: qHTS Assay for Antagonists of Acetylcholine Muscarinic M1 Receptor: Measurement of IP-One Response (AID 944); further: nearly all actives have a fitted effect of over 75% in size; further: potency means the concentration at half of the fitted maximal effect
Summary of the method: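 Antagonist mode with rat M1 receptor transfected into CHO cells. Compound is added first for 10 min, carbachol at its EC80 follows for 30 min, and lysis reagents then allow TR-FRET detection of accumulated IP1.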

[13] = molecular target: Cytochrome P450 2C9 (Homo sapiens) (UniProt P11712); test: qHTS Assay for Inhibitors and Substrates of Cytochrome P450 2C9 (AID 883); further: nearly all actives have a fitted effect of over 60% in size; further: potency means the concentration at half of the fitted maximal effect; on activity change, negative = inhibition: on the % scale 0 is the no-effect control and ±100 the full control effect
Cytochrome P450 2C9 (Homo sapiens), sequence (P11712 whole entry, looked up): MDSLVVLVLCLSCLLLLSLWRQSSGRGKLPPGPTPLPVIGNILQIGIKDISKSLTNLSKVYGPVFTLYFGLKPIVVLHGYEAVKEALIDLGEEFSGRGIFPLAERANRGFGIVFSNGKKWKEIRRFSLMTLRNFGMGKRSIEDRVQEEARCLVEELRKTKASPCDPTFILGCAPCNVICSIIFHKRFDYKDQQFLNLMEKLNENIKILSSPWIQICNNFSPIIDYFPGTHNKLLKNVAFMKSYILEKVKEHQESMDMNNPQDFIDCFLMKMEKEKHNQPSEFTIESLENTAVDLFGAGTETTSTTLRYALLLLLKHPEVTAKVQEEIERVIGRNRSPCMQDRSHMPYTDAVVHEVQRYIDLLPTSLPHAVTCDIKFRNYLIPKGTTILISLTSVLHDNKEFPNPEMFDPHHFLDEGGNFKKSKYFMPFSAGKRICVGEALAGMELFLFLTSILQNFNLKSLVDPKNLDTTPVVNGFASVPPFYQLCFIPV
Summary of the method: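 Luminescent read-out of deoxyluciferin hydroxylation, normalized to 57uM sulphaphenazole (AC100). Reaction: 10nM enzyme, 100uM Luciferin-H (equal to KM), 25mM KPO4, 10 min compound preincubation, then 60 min with NADPH regeneration, both at 37C.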

[14] = qHTS Assay for Identification of Small Molecule Antagonists for Thrombopoietin (TPO) Signaling Pathway (AID 918); conditions: TPO-dependent cell signaling reporter, antagonist mode; further: potency means the concentration at half of the fitted maximal effect; nearly all actives have a fitted effect of over 60% in size
Summary of the method: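 Inhibitors of TPO signaling are sought by stimulating IL-3-starved murine Ba/F3 cells (human TPO receptor, Glycoprotein IIb-driven luciferase) with TPO at its EC50 of 26 pM alongside compound. After 24 hrs at 37 C, reporter luminescence is measured.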

O=C(O)c1cc(=O)c2c(Cl)cc(Cl)cc2[nH]1
inactive: Potency [1]

COc1ccccc1N1CCN(CCCCNS(=O)(=O)c2cccc3c(N(C)C)cccc23)CC1
inactive: outcome [2] | Potency [4] | Potency [7]
active: Potency [3] 2510 nM | Potency [5] 501 nM | Potency [6] 11200 nM

COc1ccccc1CNCCCCCCNCCCCCCCCNCCCCCCNCc1ccccc1OC
inactive: outcome [2] | Potency [4] | Potency [1] | Potency [7]

NCCCCC(=O)O
inactive: outcome [2] | Potency [3] | Potency [8] | outcome [9] | Potency [10] | outcome [11] | Potency [6] | Potency [12] | Potency [7]

Fc1ccc(C(OCCCc2cnc[nH]2)c2ccc(F)cc2)cc1
inactive: outcome [2] | Potency [4] | Potency [7]
active: Potency [3] 794 nM | Potency [8] 631 nM | Potency [5] 4 nM | Potency [6] 5010 nM | Potency [12] 7940 nM

CC(C)(C=O)Cc1cc(C(C)(C)C)c(O)c(C(C)(C)C)c1
inactive: outcome [2] | Potency [4] | Potency [5] | Potency [10] | Potency [6] | Potency [7]

CN(C)c1nc2c(Br)c(Br)c(Br)c(Br)c2[nH]1
inactive: outcome [2] | Potency [4] | Potency [6] | Potency [12] | Potency [7]
active: Potency [3] 20000 nM | Potency [1] 501 nM | Potency [10] 1260 nM

NCCSSCCN
inactive: outcome [2] | Potency [3] | Potency [1] | outcome [9] | outcome [11] | Potency [12] | Potency [7]

CN=c1nc(-c2ccccc2)n(-c2ccccc2)s1
inactive: outcome [2] | Potency [4] | Potency [1]
active: Potency [13] 2 µM | Potency [5] 3160 nM | Potency [14] 2510 nM | Potency [12] 12600 nM | Potency [7] 5010 nM

N#C/C(=C\c1ccc(O)c(O)c1)C(=O)NCCCc1ccccc1
inactive: outcome [2] | Potency [4] | Potency [6] | Potency [7]
active: Potency [3] 2510 nM

CCCCN1CCC(n2c(=O)[nH]c3ccccc32)CC1
active: Potency [8] 3160 nM
inactive: outcome [2] | Potency [13] | Potency [1] | Potency [10] | Potency [6] | Potency [7]

Oc1cc2c(cc1O)CN(C(=S)NCCc1ccc(Cl)cc1)CCC2
active: Potency [3] 3160 nM | Potency [5] 5.01 µM and 316 nM
inactive: outcome [2] | Potency [4] | Potency [6] | Potency [12] | Potency [7]

C[C@@H](NC(=O)/C(C#N)=C/c1ccc(O)c(O)c1)c1ccccc1
inactive: outcome [2] | Potency [13] | Potency [4] | Potency [6] | Potency [12] | Potency [7]

O=C(O)[C@@H]1C[C@@H](C(=O)O)N1
inactive: outcome [2] | Potency [3] | Potency [1] | Potency [10] | Potency [6] | Potency [12] | Potency [7]

COc1cccc(C(=O)NCCN2CCN(c3ccc(Cl)cc3)CC2)c1
inactive: outcome [2] | Potency [4] | Potency [1] | Potency [10] | Potency [7]

N=C(N)SCCc1ccc(CCSC(=N)N)cc1
inactive: outcome [2] | Potency [3] | Potency [1] | Potency [10] | Potency [6] | Potency [12] | Potency [7]

N#C/C(=C\c1ccc(O)c(O)c1)C(=O)NCc1ccccc1
inactive: outcome [2] | Potency [13] | Potency [4] | Potency [8] | Potency [5] | Potency [6] | Potency [7]

NC(N)=NC(=O)c1nc(Cl)c(N2CCCCCC2)nc1N
active: Potency [5] 5010 nM
inactive: outcome [2] | Potency [3] | Potency [1] | outcome [9] | outcome [11] | Potency [12]

O=C(O)c1cc([N+](=O)[O-])ccc1NCCCc1ccccc1
active: Potency [13] 7.94 µM and 501 nM
inactive: outcome [2] | Potency [8] | Potency [5] | Potency [6] | Potency [12] | Potency [7]

Brc1c(Br)c(Br)c2n[nH]nc2c1Br
inactive: outcome [2] | Potency [4] | Potency [6] | Potency [12] | Potency [7]
active: Potency [3] 2510 nM

O=C(O)CC[C@@H](C(=O)O)N1C(=O)c2ccccc2C1=O
inactive: outcome [2] | Potency [3] | activity change, negative = inhibition [8] 21.6% [at 11.4 µM] | Potency [10] | Potency [12] | Potency [7]
active: Potency [6] 25.1 nM
